# High-throughput results from PubChem BioAssay.
# Only a selection was taken, and hits are over-represented in it overall.
# Dicer inh = inhibitors of human Dicer processing of pre-microRNA | Q9UPY3 | cat-ELCCA pre-miR-21 Dicer processing, chemiluminescence; stronger effect = higher value | z-score at 25 µM | actives 6% (n = 47,000); in the data active = z-score above about 3, passing the limit was not always enough;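 note: plate controls were vehicle for no effect and no enzyme for full effect; higher signal means more uncleaved substrate so more Dicer inhibition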
# Numbers without * were called inactive.
SMILES,Dicer inh
CN(C)c1nc(OCCNS(=O)(=O)c2ccccc2)nc(N(C)C)n1,-0.72
CS/C(N)=N\C(=S)Nc1cccc(Cl)c1,7.8
O=C(Nc1ccc(Br)cc1)C1CC(=O)N(c2ccccc2)C1 (centres undefined),0.32
CCc1cc(C(=O)c2ccc(OC)cc2)c(NC(=O)c2ccc(OC)cc2)s1,-1.2
O=C(O)CSc1nc2c(c(C(F)(F)F)n1)CCc1ccccc1-2,1.8
O=c1oc(/C=C/c2ccccc2)nc2sc3c(c12)CCC3,4.8*
Cc1cccc(NC(c2cccnc2)c2ccc3cccnc3c2O)c1 (centres undefined),-0.49
COC(=O)c1cc(=O)n(-c2cc(C(F)(F)F)cc(C(F)(F)F)c2)[nH]1,0.48
Cc1ccc(S(=O)(=O)NCc2cccnc2)cc1-c1nnc2c3ccccc3c(C)nn12,0.95
CCOC(=O)c1cnc(=O)[nH]c1C(F)(F)F,-2.8
O=C(O)C1c2ccccc2Oc2ccccc21,0.95
CCOC(=O)c1n[nH]n(-c2ccc(Cl)cc2)c1=O,-0.49
COC(=O)C1=NNC2C(=O)N(c3ccc(F)cc3)C(=O)C12 (centres undefined),1.8
COC(OC)c1ccc2c(N)c(C(=O)Nc3ccccc3)sc2n1,0.34
CC(C)(C)SC(=S)SCC(=O)c1ccc(Cl)cc1,-2.7
Cc1cc(C)c(C#N)c(SCC(=O)n2nc(C)cc2C)n1,-0.01
CC(C)NC(=O)CSc1nccc(-c2cccs2)n1,0.49
O=C(c1ccncc1)N1CCN(C(=O)c2cccs2)CC1,-1.4
O=C(Oc1ccc2c(c1)oc(=O)c1ccccc12)c1ccccc1,2.3
CCN(CC)CCn1c(NCc2ccccn2)nc2ccccc21,1.7
COC(Cn1c(SCc2ccccc2)nnc1-c1ccccc1)OC,1.8
O=C1c2ccccc2NC(c2ccccc2O)N1c1ccc(F)cc1 (centres undefined),-0.68
CCOC(=O)c1sc(SC(C)C)c2c1-c1ccccc1N(C)S2(=O)=O,0.21
O=c1oc(-c2ccccc2Br)nc2ccccc12,4.6*
O=C(Nc1ccc(Br)cc1)c1cnn2c1NC(c1cccs1)CC2C(F)(F)F (centres undefined),3.2*
SMILES,Dicer inh
CCCN(CCC)S(=O)(=O)c1ccc(C(=O)N2CCC3c4ccccc4C(=O)N3C2)cc1 (centres undefined),-0.22
COc1ccc(OCCC(=O)NN)cc1,3.3*
CCOc1ccc(C)cc1S(=O)(=O)Nc1ccc(Cl)cn1,4.6*
COc1ccc(OCC(=O)N2CCN(C(=O)CCC3CCCC3)CC2)cc1,1.1
CCc1ccc(C2C3=C(Nc4c2c(=O)[nH]c(=O)n4CCOC)c2ccccc2C3=O)cc1 (centres undefined),-1.3
CC(C)(C)NC(=O)c1cnn2c1NC(c1ccc(F)cc1)CC2C(F)(F)F (centres undefined),1.6
Cn1cccc1CN1CCN(Cc2ccccc2)CC1,0.53
Cc1ccc([N+](=O)[O-])cc1S(=O)(=O)Nc1ccc(F)cc1,-4.3
S=C1NC2=C(CCc3ccccc32)C(c2ccccc2Cl)N1 (centres undefined),1.1
Cc1nnc(SCc2cc(=O)n3c(nc4ccccc43)[nH]2)s1,-1.9
Cc1onc(-c2c(Cl)cccc2Cl)c1NC(=O)OCCOc1ccc(Cl)cc1Cl,-0.91
Cc1ccccc1NC(=O)N(Cc1cccs1)C(=O)CC#N,3.7*
O=C1CSC(c2ccc(Cl)cc2)N1CCN1C(=O)CSC1c1ccc(Cl)cc1 (centres undefined),-1.3
CC1(C)CC(=O)C=C(NC(=O)Nc2ccc(Cl)cc2)C1,-0.08
COc1ccc(OC)c(-c2noc(CSc3nc4ccccc4[nH]3)n2)c1,0.06
N#CC1=CNc2ccccc2N=C1N,0.36
Cc1ccc(C)c(NS(=O)(=O)c2ccc3c4c(cccc24)C(=O)S3)c1,3.7*
CCn1c(C)[n+](CC(O)COc2ccc(F)cc2)c2ccccc21 (centres undefined),0.85
O=c1oc2ccc(NS(=O)(=O)c3ccc(Cl)cc3)cc2s1,9.8*
C#CCN1C(=O)C(O)(CC(=O)c2ccco2)c2cc(Br)ccc21 (centres undefined),2.1
COC(=O)c1cc(Cl)cc(Cl)c1-c1c(Cl)cc(Cl)cc1C(=O)OC,-0.82
Cc1ccc(-c2nc(NC(=O)Nc3ccc(OCc4ccccc4)cc3)sc2C)cc1Cl,0.78
Cc1cc(C)nc(Nc2nc3ccccc3[nH]2)n1,3.7*
O=C(Oc1c(Br)cc(C(F)(F)F)cc1[N+](=O)[O-])c1ccccc1Cl,-0.27
O=C(Oc1ccc(Cl)cc1)c1sc2sccc2c1Cl,0.21
SMILES,Dicer inh
O=C1c2ccccc2C(=O)N1c1snnc1-c1ccc(Cl)cc1,0.35
C[C@@H]1CCN(C(=O)C(CCCN=C(N)N)NS(=O)(=O)c2cccc3c2NC[C@H](C)C3)C(C(=O)O)C1 (some centres undefined),-1.8
CC(C)OC(=O)C(C)Oc1ccc2c(=O)c(Oc3ccccc3Br)coc2c1 (centres undefined),-0.2
COc1ccc(C2C3CCc4ccccc4C3=NN2c2ccccc2)cc1 (centres undefined),2.8
COC(=O)c1sc(-c2ccc(Cl)cc2)cc1NC(=O)c1cccnc1Oc1ccccc1,1.9
Cc1ccc(C(=O)/C=C/S/C=C/C(=O)c2ccc(C)cc2C)c(C)c1,-2.1
Cc1ccc(C(=O)CC2(O)C(=O)Nc3ccc(C)cc32)c(C)c1 (centres undefined),-0.09
COc1cc(N=C(N)N=C(N)N)cc(OC)c1,0.32
CCCS/C(Nc1cccc(OC)c1)=C(/C#N)S(=O)(=O)c1ccc(Cl)cc1,-0.78
COc1ccc(NC(=O)c2cc(C(C)(C)C)nn2Cc2ccc(F)cc2)cc1OC1CCCC1,-0.42
CCOC(=O)CSc1nc2sc3c(c2c(=O)n1-c1ccccc1)CCN(C)C3,2.5
CCOC(=O)CCCN1C(=O)c2cccc3cccc(c23)C1=O,5.3*
Cc1ccc(NC(=S)N(Cc2ccc(N(C)C)cc2)C(C)C)c(Cl)c1,0.5
COc1ccc(OCc2nc(C#N)c(N3CCC(C(N)=O)CC3)o2)cc1,1.2
O=C(CC(Sc1ccc(Cl)cc1Cl)c1ccccc1)c1ccc(F)cc1 (centres undefined),-0.89
CS(=O)(=NS(=O)(=O)c1ccc(Cl)s1)c1ccc(Cl)cc1 (centres undefined),9.3
COc1ccc(-c2nc3cc(N)ccc3o2)cc1OC,2.5
COc1cc2c(cc1OC)C(c1ccc(Cl)cc1Cl)NC(=O)C2 (centres undefined),2.8
CCCc1cc(=O)oc2c1c(C)nn2-c1ccccc1,-2.4
N#Cc1nc(COc2ccccc2Cl)oc1N1CCOCC1,0.78
CCOC(=O)c1cc(-c2ccc(Cl)cc2)oc1/C=N/OC(=O)c1ccccc1,-0.99
CC1CN(C)c2ccccc2N(C)C1=O (centres undefined),-1.1
Clc1ccc(-c2nnc(-c3ccccc3)o2)cc1,1.1
CSc1sc(NC(=O)Nc2ccc(Cl)cc2)cc1S(=O)(=O)C(C)C,3.9*
Cc1cc(F)ccc1S(=O)(=O)Nc1ccc2oc(C)c(C(=O)OC(C)C)c2c1,-0.11
SMILES,Dicer inh
O=C(c1ccc(Br)cc1)C(C(=O)N1CCCCC1)n1ccccc1=O (centres undefined),3.3*
Cc1ccc(NC(=O)Nc2ccc(C(F)(F)F)cc2)cc1NS(C)(=O)=O,6.3*
O=C(Nc1cc(C(F)(F)F)cc(C(F)(F)F)c1)Nc1cc2ccccc2s1,3*
NC(=O)c1ccc(-n2nnnc2SCc2ccccc2Br)cc1,4*
N#CC1(CN2C(=O)C3(OCCO3)c3ccccc32)CC=CCC1 (centres undefined),1.2
O=C(COC(=O)c1cccc2cccc(Sc3ccccc3)c12)c1ccc(Br)cc1,-0.55
